Experimental data from ChEMBL document CHEMBL4513216, “Probing the Open Global Health Chemical Diversity Library for Multistage-Active Starting Points for Next-Generation Antimalarials” (ACS Infect Dis, 2020).
About 8,600 (12%) of roughly 69,000 compounds showed an effect of 50% or more. This excerpt belongs to a sample that is enriched for strong results.

What follows are molecules tested on Plasmodium berghei (assay: Screen against P. berghei liver stage (PbLuc), transformed with Luciferase, at 10uM). Conditions: tested at 10 uM.
Format: functional, HepG2
`COc1c(C2CCCN2C(=O)c2cc(C)on2)c(C)nn1C` (configuration not stated) gave an INHIBITION of 14.1%.
`CCc1oc2ccc(NS(=O)(=O)CC)cc2c1C(=O)OC` was tested, and the INHIBITION was 1.41%.
Molecule `CSCC[C@@H](CO)NC(=O)c1ccc2nc(NS(C)(=O)=O)sc2c1` has an INHIBITION of 46.7%.
For `C[C@]1(O)CN(Cc2ccc(C(=O)O)cc2)CC[C@@H]1Oc1cccc(F)c1`, the INHIBITION was 15.9%.
With `COCC(O)CN1CCC(=O)N(CC2CC2)Cc2ccccc21` (configuration not stated) the INHIBITION was 21.5%.
`CC(C)NC(=O)N1CC[C@H]2[C@H]1CCN2c1ncccn1` was tested, and the INHIBITION was -44.2%.
`CCCc1n[nH]c(C2CN(Cc3nnc(C4CCC4)o3)CCO2)n1` (configuration not stated) gave an INHIBITION of -25.8%.
`CCC(C)N(Cc1cnc(NCC(=O)O)nc1)Cc1ccsc1` (configuration not stated) was tested, and the INHIBITION was 41.3%.
`CN(C)CC(NC(=O)c1ccn(C)c(=O)c1)c1ccccc1` (configuration not stated) gave an INHIBITION of 4.34%.
`COc1ccc(S(=O)(=O)C(F)(F)F)cc1NC(=O)CSC` gave an INHIBITION of 63.7%.
`CN(Cc1ccccn1)C(=O)CNC(=O)N1CCc2ccccc2C1` gave an INHIBITION of 21.2%.
Molecule `O=C(Nc1cnc2n1CCCC2)C1CCCN1C1CCNCC1` (configuration not stated) has an INHIBITION of 15.7%.
With `CCn1c(Cn2cncn2)nnc1C1CCN(Cc2cccnc2)CC1` the INHIBITION was -50.8%.
Work on `O=C(CN1CCCCC1Cn1cncn1)NC1CCN(C2CC2)CC1` (configuration not stated) yielded an INHIBITION of 70.1%.
For `O=C1CC2(CCNCC2)C(=O)N1Cc1ccc(F)cc1`, the INHIBITION was 16.1%.
For `NC(=O)c1cn(CC2CCC2)c(C2CC2)n1`, the INHIBITION was -21.8%.
`C[C@@H](CO)Nc1cc(-c2cn[nH]c2)ncn1` gave an INHIBITION of 20.4%.
`Cn1c(=O)[nH]c2cc(C(=O)OCCCn3ccccc3=O)ccc21` was tested, and the INHIBITION was 60%.
With `CN(C)C(=O)N1CCN(C(=O)c2ccn3ccnc3c2)CC1` the INHIBITION was 7.97%.
`CCC(C)Nc1ccc2c(c1)C1(CCOCC1)C(=O)N2c1ccccc1` (configuration not stated) gave an INHIBITION of 10.5%.
`O=C(C1CCCO1)N1CCC(Cn2cc(C3CCCC3)nn2)CC1` (configuration not stated) was tested, and the INHIBITION was 34.2%.
Molecule `Cc1ccccc1OCC(=O)N1CCCC(CNS(C)(=O)=O)C1` (configuration not stated) has an INHIBITION of -3.8%.
Work on `Cn1ncc2c(=O)[nH]c(CN3CCCC3CC(C)(C)C)nc21` (configuration not stated) yielded an INHIBITION of 19.6%.
For `Cc1ccc(-c2nc(CNCC3CN(C)CCO3)cs2)o1` (configuration not stated), the INHIBITION was 41.4%.
Work on `CN(C)CCOC[C@H]1CC[C@H]2[C@H](CCN2C(=O)c2ccoc2)O1` yielded an INHIBITION of 34.6%.
For `Cc1cn(-c2ccccc2)nc1NS(=O)(=O)c1ccc(C(=O)O)cc1`, the INHIBITION was 20.9%.
`CN1CCN(c2ccc3ccc(C(=O)N4CCCO4)cn23)CC1` gave an INHIBITION of 51.2%.
In the case of `COc1ccc(C(C)NC(=O)Cn2ccc(=O)n(C)c2=O)cc1OC` (configuration not stated), the INHIBITION was 31.9%.
Work on `COc1ncccc1-c1cc(C(N)=O)ccn1` yielded an INHIBITION of 52.2%.
In the case of `Cc1n[nH]c(C)c1CCCN(C)c1cc(N(C)C)ncn1`, the INHIBITION was 8.51%.
With `CCN(C(C)=O)c1nc(CN2CCCC2Cn2cncn2)cs1` (configuration not stated) the INHIBITION was -6.44%.
Work on `CCNC(=O)c1cc(OC)c2cc(F)cc(C)c2n1` yielded an INHIBITION of -8.41%.
Molecule `CCNc1ncc(C(=O)Nc2nnc(N3CCCCC3)[nH]2)s1` has an INHIBITION of 51.1%.
With `O=C(NCc1ccc(CO)cc1)C1CCOc2ccccc2C1` (configuration not stated) the INHIBITION was 5.91%.
`CCN(CC)S(=O)(=O)N1CCCN(CC(=O)NC(C)C)CC1` showed an INHIBITION of 57.2%.
`COc1cc(C(=O)NCC2CC2)nc2c(C)cc(F)cc12` gave an INHIBITION of 55.4%.
For `Cc1nc[nH]c1C(=O)N1CCCC2(CN(C)C(=O)O2)C1` (configuration not stated), the INHIBITION was 3.69%.
For `Cc1cnn(C2CCCN(C(=O)c3cccc(-n4cnnn4)c3)C2)c1` (configuration not stated), the INHIBITION was 14.75%.
Work on `O=C1COC2(CCN(c3ccccn3)CC2)CN1Cc1ccccn1` yielded an INHIBITION of 16.6%.
`COCc1nc(C(=O)NS(=O)(=O)c2ccc(OC)c(C)c2)cs1` was tested, and the INHIBITION was 52.6%.
Work on `COCCC(=O)N1CCC2(CCN(Cc3cccc(F)c3)C2)C1` (configuration not stated) yielded an INHIBITION of 57.9%.
Molecule `COc1cccc(OCC(=O)N2CCCSCC2CN2CCOCC2)c1` (configuration not stated) has an INHIBITION of 44.9%.
`O=C(NCCc1cccs1)[C@]12COC[C@H]1CN(Cc1ccccn1)C2` showed an INHIBITION of 24.9%.
Molecule `O=C1COC2(COCCN(Cc3cccnc3)C2)CN1c1ccoc1` (configuration not stated) has an INHIBITION of 12.2%.
With `CN(C)C(=O)c1cccc(CN2CCOC(Cn3cccn3)C2)c1` (configuration not stated) the INHIBITION was -2.33%.
In the case of `Cc1cnn(CC2CCCN2C(=O)c2nccnc2N)c1` (configuration not stated), the INHIBITION was 43.2%.
`O=C(c1cn(CC(=O)N2CCCCC2)c2ccccc12)C1CC1` gave an INHIBITION of 13.94%.
With `Cc1ccc(C)c(NC(=O)Nc2c[nH]c(=O)[nH]c2=O)c1` the INHIBITION was 29.2%.
Work on `Cc1cc(NC(=O)CN2CCn3c(C)nnc3C2)no1` yielded an INHIBITION of 45.1%.
Work on `Cc1cnn(CCNCc2cc(C)no2)c1` yielded an INHIBITION of 38.8%.
`Cc1nc(CN(C)C2CCN(CCCOc3ccc(F)cc3)C2)no1` (configuration not stated) was tested, and the INHIBITION was -0.219%.
In the case of `CC(Cn1ccnc1)NC(=O)Nc1ccccn1` (configuration not stated), the INHIBITION was 29.95%.
`CCn1ccnc1CN1CCN(C(C)C(=O)NCc2ccco2)CC1` (configuration not stated) showed an INHIBITION of 18.6%.
`Cc1ccccc1C(=O)N1CCOC2(CNCCOC2)C1` (configuration not stated) gave an INHIBITION of 55.1%.
With `COc1cccc(-c2ncc(CN3CC[C@@H]4CC[C@H](C3)N4)s2)c1` the INHIBITION was 46.1%.
Work on `CCN(CC)Cc1cc(C(=O)N2CCCC(CC)(C(=O)O)C2)c(C)o1` (configuration not stated) yielded an INHIBITION of 29.9%.
For `Cc1ccc(CN2CCC3(CC2)CC(N2CCN(C)CC2)CO3)s1` (configuration not stated), the INHIBITION was 47.4%.
Work on `CCCc1nc(CN2CCOC(Cn3cccn3)C2)no1` (configuration not stated) yielded an INHIBITION of -43.5%.
`CCCC1COCCN1Cc1ccc(NC(C)=O)cc1` (configuration not stated) gave an INHIBITION of -30%.
`Cc1nn(CC(O)CN2CCc3ccccc3C2)c(=O)c2ccccc12` (configuration not stated) gave an INHIBITION of 18.6%.
`Cc1cc(-c2cc(C3CCOC3)c(C#N)c(N)n2)ccc1Cl` (configuration not stated) was tested, and the INHIBITION was 23.9%.
Work on `CCN(C(=O)CCc1ccccc1)C1CC(=O)NC1=O` (configuration not stated) yielded an INHIBITION of 9.4%.
`CCN1CCNC(=O)C12CCN(C(=O)c1ccccn1)CC2` showed an INHIBITION of -5.25%.
For `O=S(=O)(CC1CCCCO1)Nc1cnn(CC(F)F)c1` (configuration not stated), the INHIBITION was 9.76%.
For `Cc1cc(O)cc(=O)n1CCCC(=O)Nc1n[nH]c2cccc(F)c12`, the INHIBITION was 5.03%.
With `NC(=O)Nc1ccc(C(=O)NCCn2cccc2)cc1` the INHIBITION was 57.1%.
For `COCCC(=O)N1CCC2(CN(Cc3cccc(Cl)c3)C2)C1`, the INHIBITION was 81.2%.
Molecule `CC1(C(=O)N2CCSCC2)CNCCO1` (configuration not stated) has an INHIBITION of 34.825%.
With `CC(C)c1ccc(OCC(=O)N(C)C)cc1` the INHIBITION was -11.2%.
Molecule `CC(O)CN1CCN(C(=O)c2ccc(Br)o2)CC1` (configuration not stated) has an INHIBITION of 16.2%.
With `CC(=O)NCCNC(=O)NCc1ccc(Br)cc1Cl` the INHIBITION was 4.41%.
`COCc1cc(CN(C)C(=O)CCC(=O)Nc2cc(C)ccc2F)n[nH]1` gave an INHIBITION of 34.4%.
